Compound activity deposited in PubChem BioAssay by Buhrlage Lab, Dana-Farber Cancer Institute and Novartis Institutes for BioMedical Research (Cambridge, Mass).
Sampled rows, rich in hits. Any-hit rate of the full collection: about 7%.
USP30 inh: blocks human USP30 ubiquitin-rhodamine cleavage. Q70CQ3. purified USP30, Ub-rhodamine cleavage fluorescence. inhibition, % at 25 µM. 47,000 compounds, 5.3% hits
Target sequence (Q70CQ3 whole entry, looked up): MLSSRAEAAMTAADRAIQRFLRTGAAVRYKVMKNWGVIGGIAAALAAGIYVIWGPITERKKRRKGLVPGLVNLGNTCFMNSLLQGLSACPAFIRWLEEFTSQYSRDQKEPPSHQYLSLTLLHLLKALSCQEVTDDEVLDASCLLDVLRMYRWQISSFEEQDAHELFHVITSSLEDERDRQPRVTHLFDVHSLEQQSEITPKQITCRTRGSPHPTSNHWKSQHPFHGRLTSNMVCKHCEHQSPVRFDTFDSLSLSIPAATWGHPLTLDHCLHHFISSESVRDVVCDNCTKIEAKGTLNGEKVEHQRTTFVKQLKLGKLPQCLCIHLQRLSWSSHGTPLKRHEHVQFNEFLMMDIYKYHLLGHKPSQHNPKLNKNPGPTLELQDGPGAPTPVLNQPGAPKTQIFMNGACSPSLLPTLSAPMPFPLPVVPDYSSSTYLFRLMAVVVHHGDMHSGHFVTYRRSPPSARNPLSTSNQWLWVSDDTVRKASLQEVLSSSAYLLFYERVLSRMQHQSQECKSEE
USP28 inh: blocks human USP28 ubiquitin-rhodamine cleavage. Q96RU2. 47,000 compounds, 3% hits. purified USP28, Ub-rhodamine cleavage fluorescence, 30 min. inhibition, % at 25 µM
* hit, by the source's call; i = inactive. No stated cut-off is given here; in the data, active means inhibition above about 30%; inactive means the rest.

SMILES | USP30 inh | USP28 inh
CCOc1ccc(NC(=O)Cn2c(=O)n(CCC(=O)NCc3ccccc3OC)c(=O)c3ccccc32)cc1 | 50* | 6
O=C(Nc1ccc(Br)cc1)c1cc(=O)[nH]c2ccccc12 | 35* | 15
Nc1cc(C2CCN(S(=O)(=O)c3ccc(Cl)cc3)CC2)no1 | -39 | -27
O=C(Cn1c(=O)c2cccn2c2ccccc21)NCc1ccc(F)cc1 | -138 | 2
CC(C)NC(=O)COc1cccc(-c2noc(-c3ccccc3Cl)n2)c1 | 27 | 0
CCOC(=O)c1ccc(NC(=O)Cn2c(=O)n(-c3ccc(CC(=O)NCc4ccco4)cc3)c(=O)c3ccccc32)cc1 | 7 | 14
COc1ccc(C(=O)Nc2ccc3c(c2)CN(C(=O)c2ccco2)CC3)c(OC)c1OC | -14 | 14
O=C(NCCC1=CCCCC1)c1cccc(Nc2nc3ccccc3n3cnnc23)c1 | -2 | 9
CCc1nnc(-c2nnc(NCCOc3ccccc3OC)c3ccccc23)o1 | 34* | 8
Cc1ccc(-n2nc(C)c3nc(CCC(=O)Nc4ccc(OC(F)(F)F)cc4)c(=O)n(C)c32)cc1 | 31* | -2
O=C(Nc1ccc(OC(F)(F)F)cc1)NC1CCCc2ccccc21 (stereo not given) | -3 | -1
CCNc1cc(N2CCCC(CCC(=O)NCc3cccc(F)c3)C2)ncn1 (stereo not given) | -76 | -24
O=c1c2c(ccn1Cc1cc(F)ccc1F)ccn2Cc1cccnc1 | 8 | 68*
COc1ccccc1NC(=O)COc1cc(C)nc(-c2ccc(C)cc2)n1 | 62* | 20
CCOc1ccc2[nH]c3c(N4CC(C)CC(C)C4)ncnc3c2c1 (stereo not given) | -28 | -9
CCOC(=O)c1cc2c(ccn2C)n1CC(=O)N(Cc1ccc(Cl)cc1)c1ccccc1 | -160 | -10
O=C(Nc1cccc(Cl)c1)N1CCC(c2nc(-c3cccnc3)no2)CC1 | -6 | -7
COc1ccccc1-c1nc(-c2nnn(Cc3cccc(F)c3)c2C)no1 | 22 | 56*
Cc1nc(-c2ccccc2)sc1C(=O)/C=C/c1c(F)cccc1Cl | -32 | 13
Clc1ccc(-n2cc(-c3ccccc3)c3c(NCc4ccco4)ncnc32)cc1 | -221 | -34
Cc1ccc(CNC(=O)Cn2c(N3CCCCC3)nc(C)cc2=O)cc1 | 36* | 23
Cc1cccc(C(=O)NCC(c2ccc(C)o2)N2CCCCC2)c1 (stereo not given) | -34 | -15
Cc1ccc(C)c(NC(=O)c2cc(-c3cccnc3)n[nH]2)c1 | -12 | 0
Cc1ccc(Cn2nnc(C(=O)N3CCSCC3)c2-n2cccc2)cc1 | 18 | 22
COc1ccc(C(CNC(=O)c2c(C)nn(-c3ccccc3)c2Cl)N2CCOCC2)cc1 (stereo not given) | -46 | -20
SMILES | USP30 inh | USP28 inh
CCc1cc(C(=O)Nc2ccc(C3CCc4nncn4C3)cc2)on1 (stereo not given) | 22 | 34*
O=C(CN1CCC2(CC1)Nc1ccccc1C1=NCCN12)NC1CCCCC1 | -2 | 4
COc1ccccc1NC(=O)NC1CCN(c2ccc(F)cc2)C1=O (stereo not given) | -39 | 0
COc1ccc(CCC(=O)N2CCc3ccccc32)cc1 | 25 | 30
O=c1c(Cc2ccccc2)coc2ccccc12 | 24 | 50*
COc1ccc(CC(=O)Nc2ncc(C)s2)c(OC)c1OC | -18 | -9
COc1cccc(Cc2nc(-c3cn(-c4ccccc4)nn3)no2)c1 | -59 | -30
COc1ccc(CNC(=O)c2nc(-c3ccc4cc[nH]c4c3)no2)cc1 | 41* | 18
COc1ccc(CCNC(=O)COC(=O)c2ccc(N3CCCC3=O)cc2)cc1 | 81* | 9
CCc1nnc2n1CC(c1ccc(NC(=O)c3sc(C)nc3C)cc1)CC2 (stereo not given) | 12 | 5
Cc1oc2ncnc(Oc3ccc(F)cc3)c2c1C | 41* | 14
C=C1O[C@](CO)(n2cnc3c(N)ncnc32)[C@@H](O)[C@H]1O | -16 | -9
CC(=O)N1CCc2cc(S(=O)(=O)NCCC(=O)Nc3cccc(F)c3)ccc21 | 9 | 2
CCc1nnc(-c2ccc(=O)n(CC(=O)Nc3ccc(C)cc3)c2)o1 | 25 | 11
C[C@H]1CCC[C@]2(C)C[C@H]3OC(=O)C(CN(C)Cc4ccccc4)[C@H]3C=C12 (stereo not given in full) | 29 | 9
CC(OC(=O)c1ccc(Cl)cc1)C(=O)NCC1CCCCC1 (stereo not given) | 31* | 15
COc1cc2c(cc1OC)-c1cc(Nc3ccc(Br)cc3)nc(=O)n1CC2 | 53* | 23
c1ccc2cc(Sc3ncnc4c3oc3ccccc34)ccc2c1 | 7 | 0
CN(C(=O)COc1ccccc1-c1nnc(-c2ccccc2)o1)c1ccccc1 | 30 | 9
Cc1cc(SCc2nnc(-c3ccc([N+](=O)[O-])c(C)c3)o2)c(C)cc1Cl | -17 | -13
Cc1cccc(CNC(=O)C2CCN(c3cnc(N4CCOCC4)nc3)CC2)c1 | -19 | -9
COc1ccccc1OCC(=O)Nc1ccc2c(c1)CN(C(=O)c1ccco1)CC2 | 22 | 36*
CCn1c(=O)c2cc(OC)c(OC)cc2n(CC(=O)c2ccc(OC)c(OC)c2)c1=O | 47* | 5
O=C(Nc1ccccc1Br)c1cnc(-c2ccccc2)nc1-c1ccncc1 | -388 | -96
CNc1cc(C2CN(C(=O)c3cscn3)CCO2)nc(C)n1 (stereo not given) | 14 | 6
SMILES | USP30 inh | USP28 inh
COc1ccc(Cl)cc1C(=O)Nc1nnc2n1CCCS2 | -2 | 3
CC(C)OCCCNC(=O)C1(C)CCC(=O)N1Cc1cccs1 (stereo not given) | 5 | 1
c1ccc(CCNc2nn3c(-c4ccc5ccccc5c4)cnc3s2)nc1 | 0 | -6
Cc1ccc(NC(=O)N2C[C@@H]3c4nccn4-c4ccccc4[C@@H]3C2)cc1 | 0 | -18
O=C1CCCC[C@H]2[C@@H](C[C@@H](c3ccc(F)cc3)N2C(=O)c2ccno2)N1 | 12 | 1
O=C1CC(NS(=O)(=O)c2cccs2)c2cc3c(cc21)OCO3 (stereo not given) | 11 | 9
c1ccc2c(-c3nc(C4CC4)no3)nnc(NCCN3CCOCC3)c2c1 | 0 | 5
O=C(NCC(F)(F)F)c1cccc2cccnc12 | -4 | 28
O=C(C1CCCN1S(=O)(=O)c1cccs1)N1CCN(c2ccccc2)CC1 (stereo not given) | 3 | 6
COc1ccc(N(CC(=O)Nc2cccc(F)c2)S(=O)(=O)c2ccc(OC)c(OC)c2)cc1 | 51* | 20
c1ccc(-n2nnc(-c3noc(-c4ccco4)n3)c2-c2ccncc2)cc1 | 18 | 4
COc1ccccc1C(=O)Oc1ccc(-c2ccc(C#N)cc2)cc1 | 8 | 5
CC(C)NC(=O)CNC(=O)c1nc(-c2ccc3cc[nH]c3c2)no1 | 3 | -3
O=C(Nc1ccc(F)cc1F)NC1CCN(c2ccccc2)C1=O (stereo not given) | 5 | 45*
CN1CC(=O)N(C2CCNC2)Cc2c(NCc3ccc(Cl)cc3)ncnc21 (stereo not given) | 9 | 31*
O=C(c1csc2c1CCCC2)N1CCN(C(c2ccccc2)c2ccccc2)CC1 | 31* | 3
CC[C@H](C)C(=O)OC1C[C@@H](C)C=C2C=C[C@H](C)[C@H](CC[C@@H](O)C[C@@H](O)CC(=O)O)[C@H]21 (stereo not given in full) | -125 | 7
